The record followed here is PubChem BioAssay AID489037 (National Center for Advancing Translational Sciences (NCATS), 2010).

“And” between values parts separate entries of the source, which are not always exact repeats. Equal entries are not always repeated. Inconclusive results are not listed. Where a structure was tested more than once in an assay, its records may differ in their call. The source made the active and inactive calls. Calls follow the shape of the dose curve; as a rule, active = well fitted inhibition curve with a large enough effect; inconclusive = small, poorly fitted or top-dose-only effect, or effect the other way; inactive = no such curve, though single readings can be large or run the other way.

This assay deals with Nuclear receptor ROR-gamma (Mus musculus) (UniProt P51450). In words: Secondary confirmation assay for inhibitors of ROR gamma transcriptional activity. Conditions: Drosophila S2 Gal4-RORgamma UAS-luciferase reporter, 20 h; series mostly up to 92.2 µM; activity change, negative = inhibition: at the top concentration. The source says: NIH Molecular Libraries Probe Production Network [MLPCN] NIH Chemical Genomics Center [NCGC] MLPCN Grant: R03 DA026211-01 Assay Provider: Dan Littman, New York University Keywords: NIH Roadmap, MLPCN, MLI, MLSMR, qHTS, NCGC, qHTS, nuclear hormone receptor, retinoic acid-related orphan receptor, ROR gamma Assay Overview: The retinoic acid-related orphan receptor (ROR) gamma is a transcription factor that has a central role in the differentiation of Th17 cells, a subset of T helper cells that secrete the inflammatory cytokines IL-17, IL-17F, and IL-22. Th17 cells have been implicated in graft versus host disease, autoimmune disease and asthma. ROR gamma is induced in naive T helper cells in the presence of TGF-beta combined with IL-6, IL-21, or IL-23, and thereafter directs the expression of the Th17 lineage cytokines. To study the mechanism of action of ROR gamma, an insect cell-based assay was screened. This Drosophila Schneider cell line was stably transfected with two vectors: a gene expressing a fusion of the Gal4 DNA binding domain and ROR gamma transactivation domain under the control of the metallothionine promoter and a Photinus luciferase reporter regulated by the Gal4 binding site enhancer, UAS. […] Small molecule inhibitors of ROR gamma activity are detected by a decrease in luciferase reporter activity.
Chain of Nuclear receptor ROR-gamma (Mus musculus) (P51450 whole entry, looked up, the tested form may be a part): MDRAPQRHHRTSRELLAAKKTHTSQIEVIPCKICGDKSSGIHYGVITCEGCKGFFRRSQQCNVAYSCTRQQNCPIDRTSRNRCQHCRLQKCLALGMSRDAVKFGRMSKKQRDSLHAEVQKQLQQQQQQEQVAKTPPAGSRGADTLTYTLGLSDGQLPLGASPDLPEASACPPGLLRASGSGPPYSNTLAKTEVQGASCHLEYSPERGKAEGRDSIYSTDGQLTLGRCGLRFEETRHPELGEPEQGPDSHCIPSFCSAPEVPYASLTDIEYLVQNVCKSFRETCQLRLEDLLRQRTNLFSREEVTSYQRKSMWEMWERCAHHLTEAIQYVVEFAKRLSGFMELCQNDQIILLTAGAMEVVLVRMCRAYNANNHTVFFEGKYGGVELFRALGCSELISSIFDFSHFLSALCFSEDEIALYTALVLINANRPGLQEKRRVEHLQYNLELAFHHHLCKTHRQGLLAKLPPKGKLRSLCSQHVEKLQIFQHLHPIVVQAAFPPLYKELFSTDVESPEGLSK
Assay Protocol Summary: For screening, 600 cells in 4 uL/well were dispensed into white solid 1536-well plates (Grenier) using a solenoid-based dispenser. Following transfer of 23 nL compound or DMSO vehicle by a pin tool, the plates were incubated 1 hr at ambient temperature, and 1 uL/well copper sulfate (700 uM final concentration) was added. The plates were centrifuged 15 s at 1000 RPM and incubated 20 hr at ambient temperature. After addition of 1.5 uL Photinus luciferase detection reagent, the plates were incubated 10 min at ambient temperature and then read by an ViewLux (Perkin Elmer) to detect luminescence. Keywords: NIH Roadmap, MLPCN, MLI, MLSMR, qHTS, NCGC, qHTS, nuclear hormone receptor, retinoic acid-related orphan receptor, ROR gamma
As to `O=C(NC(=S)Nc1nc(-c2ccccc2)cs1)c1cccnc1`, the Potency was 5.12 µM (active).

As to `COc1ccc(C)c(O)c1C(CC(=O)N1CCCC(C)C1)c1ccc2c(c1)OCO2` (stereo not given), the Potency is 40.7 µM (active).

In the case of `COC(=O)c1ccc(OCC(=O)c2ccc(O)cc2O)cc1`, the Potency was 0.363 µM (active).

As for `COc1cc(OC)c(C(CC(=O)N2CC(C)CC(C)C2)c2ccc3c(c2)OCO3)c(OC)c1` (stereo not given), the Potency is 4.57 µM (active).

In the case of `COc1cc(O)c(C(CC(=O)N2CCCC(C)C2)c2ccccc2)c(OC)c1` (stereo not given), the Potency is 7.24 µM (active).

Turning to `Cc1cc(C)c2sc(NC(=O)c3ccc(N4C(=O)CCC4=O)cc3)nc2c1`, the Potency was 0.229 µM (active).

In the case of `CCNC(=O)CCc1nc(-c2ccc(C(C)(C)C)cc2)no1`, the Potency is 0.512 µM (active).

Regarding `CCOc1ccc(-c2cc(CCCC(=O)NCc3cccnc3)no2)cc1`, the Potency is 0.724 µM (active).

For `CC1CCCN(C(=O)CC(c2ccccc2)c2ccccc2O)C1` (stereo not given), the “activity change, negative = inhibition” value is 9.21% (inactive).

`COc1cc(O)c(C(CC(=O)N2CCOCC2)c2ccc(OC)c(OC)c2)c(OC)c1` (stereo not given): the “activity change, negative = inhibition” value is -16.7% (inactive).

Regarding `Cc1cc(C)n(-c2nc(SCC(=O)O)c3c4c(sc3n2)CCCC4)n1`, the Potency is 9.11 µM (active).

`COc1cc(O)c(C(CC(=O)N2CCC[C@@H](C)C2)c2ccc3c(c2)OCO3)c(OC)c1` (stereo not given in full): the Potency was 5.12 µM (active) and 22.9 µM (active) and inactive.

Turning to `COc1cc(O)c(C(CC(=O)N2CCCC(C(C)C)C2)c2ccc3c(c2)OCO3)c(OC)c1` (stereo not given), the Potency is 25.7 µM (active).

For the compound `COc1ccccc1CNC(=O)[C@@H](NC(=O)C1CCN(C(=O)[C@@H]2CCCN2C(=O)OC(C)(C)C)CC1)C(C)C`, the Potency is 12.9 µM (active).

Consider `COc1cc(O)c(C(CC(=O)N2CC(C)NC(C)C2)c2ccc3c(c2)OCO3)c(OC)c1` (stereo not given), for which the “activity change, negative = inhibition” value is -16.5% (inactive).

Consider `COc1cc(O)c(C(CC(=O)N2CCCCC2)c2ccc(C)cc2)c(OC)c1` (stereo not given), for which the Potency is 32.3 µM (active).

Consider `COc1cc(O)c(C(CC(=O)N2CC(C)CC(C)C2)c2ccc(O)cc2)c(OC)c1` (stereo not given), for which the Potency was 2.04 µM (active).

With `Cc1ccc(OCCCC(=O)Nc2nc3ccccc3[nH]2)cc1`, the Potency was 7.24 µM (active).

Turning to `CN1CCN(C(=O)CCN2C(=O)/C(=C/c3ccccc3Cl)SC2=S)CC1`, the Potency is 28.8 µM (active).

On to `COc1cc(O)c(C(CC(=O)N2CCCC(c3ccccc3)C2)c2ccc3c(c2)OCO3)c(OC)c1` (stereo not given), for which the “activity change, negative = inhibition” value is -5.56% (inactive).

Turning to `Cc1nn(-c2cc(C)c3ccccc3n2)c2c1C1C(C2)C1(C)C` (stereo not given), the Potency was 3.63 µM (active).

Regarding `CCOC(=O)Cn1c(CN2CCc3ccccc3C2)nc2c1c(=O)n(C)c(=O)n2C`, the Potency was 5.75 µM (active).

Take `COC(=O)Cn1c(CN2CCc3ccccc3C2)nc2c1c(=O)n(C)c(=O)n2C`: the Potency was 6.45 µM (active).

With `CC(C)(C)c1ccc(S(=O)(=O)Nc2ccc(C(O)(C(F)(F)F)C(F)(F)F)cc2)cc1`, the Potency was 20.4 µM (active).

As to `COc1cc(O)c(C(CC(=O)N(Cc2ccccc2)Cc2ccccc2)c2ccc3c(c2)OCO3)c(OC)c1` (stereo not given), the “activity change, negative = inhibition” value is -6.12% (inactive).

For `CC(C)[C@H](NC(=O)C1CCN(C(=O)[C@@H]2CCCN2C(=O)OC(C)(C)C)CC1)C(=O)NCc1ccc(F)cc1`, the Potency is 32.3 µM (active).

For the compound `COCC1CCCCN1C(=O)c1cc(COc2ccc3ncccc3c2)on1` (stereo not given), the Potency is 11.5 µM (active).

As to `COc1cc(O)c(C(CC(=O)N2CCCC(C)C2)c2ccc(-c3ccccc3)cc2)c(OC)c1` (stereo not given), the “activity change, negative = inhibition” value is -26% (inactive).

Regarding `COc1cc(O)c(C(CC(=O)N2CCC(C)CC2)c2ccc(OC)c(OC)c2)c(OC)c1` (stereo not given), the “activity change, negative = inhibition” value was -29.8% (inactive).

`COc1cc(O)c(C(CC(=O)N2CCCC(COc3ccc(F)cc3)C2)c2ccc3c(c2)OCO3)c(OC)c1` (stereo not given): the “activity change, negative = inhibition” value is -4.08% (inactive).

Consider `COc1cc(O)c(C(CC(=O)N2CCCC(C)(C)C2)c2ccc3c(c2)OCO3)c(OC)c1` (stereo not given), for which the Potency is 5.12 µM (active).

Turning to `COc1cc(O)c(C(CC(=O)NCc2ccccc2)c2ccc3c(c2)OCO3)c(OC)c1` (stereo not given), the “activity change, negative = inhibition” value was 8.94% (inactive).

With `COc1cc(O)c(C(CC(=O)N2CCC[C@H](C)C2)c2ccc3c(c2)OCO3)c(OC)c1` (stereo not given in full), the Potency is 9.11 µM (active) and 3.23 µM (active) and inactive.

`COc1cc(O)c(C(CC(=O)N2CCCCC2)c2ccc(OC)c(OC)c2)c(OC)c1` (stereo not given): the “activity change, negative = inhibition” value is -14.4% (inactive).

Consider `COc1cc(O)c(C(CC(=O)NC2CCC(C)CC2)c2ccc3c(c2)OCO3)c(OC)c1` (stereo not given), for which the “activity change, negative = inhibition” value was -23.7% (inactive).

`COc1cc(O)c(C(CC(=O)N2CCCC(C)C2)c2cccc3ccccc23)c(OC)c1` (stereo not given): the “activity change, negative = inhibition” value was -26.6% (inactive).

For the compound `COc1ccc(C(CC(=O)Nc2ccc(F)cc2)c2ccccc2)cc1` (stereo not given), the “activity change, negative = inhibition” value was -71.9% (inactive).

In the case of `COc1cc(O)c(C(CC(=O)NC2CCCc3ccccc32)c2ccc3c(c2)OCO3)c(OC)c1` (stereo not given), the “activity change, negative = inhibition” value is 11.2% (inactive).

Consider `COc1cc(OC)c(C(c2ccccc2)C(C)(C)C(=O)N2CC(C)CC(C)C2)c(OC)c1` (stereo not given), for which the Potency is 5.12 µM (active).

With `C=C1Nc2c(-c3ccc(F)cc3)cnn2C(N)=C1c1ccccc1`, the Potency is 0.0911 µM (active).
